The record followed here is article PMC7862700, “An all-to-all approach to the identification of sequence-specific readers for epigenetic DNA modifications on cytosine”.

Holding throughout (assay): DAPPL (digital affinity profiling via proximity ligation, sequencing); 10 mM Tris-HCl pH 7.5, 50 mM NaCl, 1 mM DTT, 4% glycerol, room temperature, 30 min; GST-TFs on glutathione beads, 16-mer random dsDNA library, 0.1% formaldehyde crosslink after washing; high values mean tight binding
What all share (details): protein: recombinant; tags: N-terminal GST; dsDNA, one strand shown

For assay [1], the target named is T1, FLI1 (Homo sapiens, UniProt Q01543 1-452).
T1 sequence: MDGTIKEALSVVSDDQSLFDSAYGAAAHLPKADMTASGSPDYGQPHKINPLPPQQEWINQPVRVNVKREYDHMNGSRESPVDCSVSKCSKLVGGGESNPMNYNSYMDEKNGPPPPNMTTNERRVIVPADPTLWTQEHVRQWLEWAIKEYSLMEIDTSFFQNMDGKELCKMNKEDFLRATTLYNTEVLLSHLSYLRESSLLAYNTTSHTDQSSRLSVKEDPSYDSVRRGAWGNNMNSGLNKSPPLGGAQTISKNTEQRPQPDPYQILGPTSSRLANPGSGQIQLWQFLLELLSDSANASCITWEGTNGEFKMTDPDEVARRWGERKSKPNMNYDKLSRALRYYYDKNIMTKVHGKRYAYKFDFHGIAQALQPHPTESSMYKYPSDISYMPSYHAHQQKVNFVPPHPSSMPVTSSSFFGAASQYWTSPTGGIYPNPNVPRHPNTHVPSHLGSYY
In outline: (§1)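 After expression in yeast as GST fusions, human transcription factors were bound to glutathione beads, DNA-barcoded and mixed with a tag-only sample. The pools were incubated with 200 nmole of a 16-mer random double-stranded DNA library in Tris/NaCl/DTT/glycerol buffer (30 min, room temperature), washed and crosslinked with 0.1% formaldehyde. Proximity ligation with BsaI/T4 ligase ran for 1 h at 37 °C, before PCR amplification and sequencing on an Illumina NextSeq500. Binding signal is a hexamer's read frequency for a factor divided by its frequency for the tag-only sample.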

For assay [2], the target named is T2, ELK1 (Homo sapiens, UniProt P19419 1-428).
T2 sequence: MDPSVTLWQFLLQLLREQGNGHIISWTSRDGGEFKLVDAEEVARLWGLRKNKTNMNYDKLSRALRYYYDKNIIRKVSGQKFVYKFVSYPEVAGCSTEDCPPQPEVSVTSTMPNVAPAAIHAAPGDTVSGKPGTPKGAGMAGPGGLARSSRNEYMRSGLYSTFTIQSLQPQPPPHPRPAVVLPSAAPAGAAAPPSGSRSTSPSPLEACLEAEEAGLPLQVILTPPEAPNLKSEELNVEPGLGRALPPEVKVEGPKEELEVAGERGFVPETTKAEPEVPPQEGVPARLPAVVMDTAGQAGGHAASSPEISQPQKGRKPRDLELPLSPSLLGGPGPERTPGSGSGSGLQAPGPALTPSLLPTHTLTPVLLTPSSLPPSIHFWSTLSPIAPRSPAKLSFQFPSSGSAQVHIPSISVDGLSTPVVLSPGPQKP
In outline:
as §1

The target of assay [3] is T3, GABPA (Homo sapiens, UniProt Q06546 1-454).
T3 sequence: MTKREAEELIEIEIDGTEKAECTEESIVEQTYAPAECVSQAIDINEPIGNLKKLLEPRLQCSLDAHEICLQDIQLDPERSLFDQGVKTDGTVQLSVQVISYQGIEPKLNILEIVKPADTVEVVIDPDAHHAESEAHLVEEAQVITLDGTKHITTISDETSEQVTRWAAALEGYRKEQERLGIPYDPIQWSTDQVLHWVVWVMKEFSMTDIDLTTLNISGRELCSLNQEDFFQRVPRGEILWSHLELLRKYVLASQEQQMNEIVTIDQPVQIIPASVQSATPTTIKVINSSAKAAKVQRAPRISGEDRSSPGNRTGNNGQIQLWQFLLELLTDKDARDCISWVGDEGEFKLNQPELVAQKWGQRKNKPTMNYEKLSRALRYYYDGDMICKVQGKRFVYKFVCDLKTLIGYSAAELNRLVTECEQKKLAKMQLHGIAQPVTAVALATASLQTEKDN
In outline:
as §1

The target of assay [4] is T4, ERG (Homo sapiens, UniProt P11308 1-479).
T4 sequence: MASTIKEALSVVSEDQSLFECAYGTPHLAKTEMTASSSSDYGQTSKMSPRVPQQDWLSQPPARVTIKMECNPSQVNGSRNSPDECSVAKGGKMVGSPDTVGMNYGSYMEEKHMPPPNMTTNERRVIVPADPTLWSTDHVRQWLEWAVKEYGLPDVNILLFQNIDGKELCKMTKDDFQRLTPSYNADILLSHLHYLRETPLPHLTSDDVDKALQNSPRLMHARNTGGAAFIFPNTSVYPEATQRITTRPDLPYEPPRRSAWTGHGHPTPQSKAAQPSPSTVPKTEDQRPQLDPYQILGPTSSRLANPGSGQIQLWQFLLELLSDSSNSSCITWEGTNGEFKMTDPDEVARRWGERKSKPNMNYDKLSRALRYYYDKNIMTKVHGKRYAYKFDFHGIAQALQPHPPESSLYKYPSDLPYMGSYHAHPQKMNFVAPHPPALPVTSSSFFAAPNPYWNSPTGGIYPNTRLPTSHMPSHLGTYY
The method in brief: as §1

The target in assay [5] is ELF1 (Homo sapiens, UniProt P32519 1-619). In outline:
as §1

Assay [6] deals with T5, EHF (Homo sapiens, UniProt Q9NZC4 1-300).
T5 sequence: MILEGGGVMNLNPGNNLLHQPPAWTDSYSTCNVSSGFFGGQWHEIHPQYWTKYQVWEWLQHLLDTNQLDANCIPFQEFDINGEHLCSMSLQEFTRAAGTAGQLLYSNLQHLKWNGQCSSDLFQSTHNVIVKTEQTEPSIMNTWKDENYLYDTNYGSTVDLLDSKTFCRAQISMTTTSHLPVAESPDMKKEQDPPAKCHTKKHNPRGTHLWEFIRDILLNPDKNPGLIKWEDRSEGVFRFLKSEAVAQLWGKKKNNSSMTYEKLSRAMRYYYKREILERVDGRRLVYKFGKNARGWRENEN
In outline:
as §1

Assay [7] has as its target SPI1 (Homo sapiens, UniProt P17947 1-270). In outline:
as §1

Assay [8] addresses SPIB (Homo sapiens, UniProt Q01892 1-262). In outline: as §1
Assay [9] has as its target T6, ELK3 (Homo sapiens, UniProt P41970 1-407).
T6 sequence: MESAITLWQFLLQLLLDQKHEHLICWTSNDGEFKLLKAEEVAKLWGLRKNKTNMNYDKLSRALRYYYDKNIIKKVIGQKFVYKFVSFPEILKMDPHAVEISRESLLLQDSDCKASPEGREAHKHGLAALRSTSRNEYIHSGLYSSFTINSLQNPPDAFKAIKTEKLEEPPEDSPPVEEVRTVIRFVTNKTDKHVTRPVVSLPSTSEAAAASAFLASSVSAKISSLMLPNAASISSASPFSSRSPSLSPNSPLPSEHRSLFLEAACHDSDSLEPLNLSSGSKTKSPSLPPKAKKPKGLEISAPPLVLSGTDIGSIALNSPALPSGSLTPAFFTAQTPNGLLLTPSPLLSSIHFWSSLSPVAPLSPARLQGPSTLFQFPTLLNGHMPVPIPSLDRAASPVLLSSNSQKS
In outline:
as §1

The target in assay [10] is T7, FEV (Homo sapiens, UniProt Q99581 1-238).
T7 sequence: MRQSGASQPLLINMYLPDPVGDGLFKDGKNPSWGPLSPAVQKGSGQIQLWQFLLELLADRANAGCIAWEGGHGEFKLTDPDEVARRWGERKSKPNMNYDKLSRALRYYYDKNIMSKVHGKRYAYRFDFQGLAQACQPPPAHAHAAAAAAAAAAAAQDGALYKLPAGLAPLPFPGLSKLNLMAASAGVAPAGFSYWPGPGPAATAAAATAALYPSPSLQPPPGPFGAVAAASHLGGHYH
The method in brief:
as §1

Assay [11] concerns the target ETV5 (Homo sapiens, UniProt P41161 1-510). The method in brief: as §1
In assay [12] the target is T8, SPIC (Homo sapiens, UniProt Q8N5J4 1-248).
T8 sequence: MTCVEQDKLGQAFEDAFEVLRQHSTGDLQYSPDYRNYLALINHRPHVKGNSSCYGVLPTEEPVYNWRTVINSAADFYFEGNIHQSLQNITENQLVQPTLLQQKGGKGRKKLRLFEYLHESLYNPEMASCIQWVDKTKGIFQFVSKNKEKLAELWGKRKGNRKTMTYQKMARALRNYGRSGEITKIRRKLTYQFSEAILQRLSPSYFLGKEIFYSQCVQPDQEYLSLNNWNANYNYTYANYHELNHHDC
The method in brief: as §1

For assay [13], the target named is ELF4 (Homo sapiens, UniProt Q99607 1-663). The method in brief: as §1
Assay [14] concerns the target ETV1 (Homo sapiens, UniProt P50549 1-477). In outline:
as §1

The target in assay [15] is T9, ERF (Homo sapiens, UniProt P50548 1-548).
T9 sequence: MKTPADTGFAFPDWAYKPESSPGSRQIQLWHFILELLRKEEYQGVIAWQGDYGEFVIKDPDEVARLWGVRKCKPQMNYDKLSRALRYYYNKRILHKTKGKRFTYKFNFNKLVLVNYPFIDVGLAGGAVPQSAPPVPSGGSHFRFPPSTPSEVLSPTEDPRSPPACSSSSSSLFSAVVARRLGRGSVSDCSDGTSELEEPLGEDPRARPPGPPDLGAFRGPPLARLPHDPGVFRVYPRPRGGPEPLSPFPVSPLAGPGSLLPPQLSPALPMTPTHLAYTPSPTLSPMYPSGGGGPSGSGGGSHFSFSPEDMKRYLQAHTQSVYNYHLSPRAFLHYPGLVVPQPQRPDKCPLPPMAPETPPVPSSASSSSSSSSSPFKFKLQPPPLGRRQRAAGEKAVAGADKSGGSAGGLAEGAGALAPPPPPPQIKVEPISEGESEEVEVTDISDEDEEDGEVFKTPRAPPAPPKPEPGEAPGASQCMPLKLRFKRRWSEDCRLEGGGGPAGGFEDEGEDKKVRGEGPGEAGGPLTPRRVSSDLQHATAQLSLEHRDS
In outline:
as §1

Assay [16] has as its target T10, ETV3L (Homo sapiens, UniProt Q6ZN32 1-361).
T10 sequence: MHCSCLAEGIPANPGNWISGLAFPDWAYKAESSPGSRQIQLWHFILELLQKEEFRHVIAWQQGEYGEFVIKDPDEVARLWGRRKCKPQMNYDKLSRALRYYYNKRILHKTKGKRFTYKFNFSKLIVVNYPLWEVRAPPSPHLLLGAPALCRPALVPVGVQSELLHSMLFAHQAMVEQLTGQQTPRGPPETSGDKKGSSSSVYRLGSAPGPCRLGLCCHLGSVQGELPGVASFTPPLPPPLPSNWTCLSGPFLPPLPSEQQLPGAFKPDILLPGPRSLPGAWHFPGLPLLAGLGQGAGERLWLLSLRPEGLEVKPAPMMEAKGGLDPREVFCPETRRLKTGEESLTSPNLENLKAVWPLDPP
The method in brief:
as §1

Assay [17] concerns the target T11, ETS2 (Homo sapiens, UniProt P15036 1-469).
T11 sequence: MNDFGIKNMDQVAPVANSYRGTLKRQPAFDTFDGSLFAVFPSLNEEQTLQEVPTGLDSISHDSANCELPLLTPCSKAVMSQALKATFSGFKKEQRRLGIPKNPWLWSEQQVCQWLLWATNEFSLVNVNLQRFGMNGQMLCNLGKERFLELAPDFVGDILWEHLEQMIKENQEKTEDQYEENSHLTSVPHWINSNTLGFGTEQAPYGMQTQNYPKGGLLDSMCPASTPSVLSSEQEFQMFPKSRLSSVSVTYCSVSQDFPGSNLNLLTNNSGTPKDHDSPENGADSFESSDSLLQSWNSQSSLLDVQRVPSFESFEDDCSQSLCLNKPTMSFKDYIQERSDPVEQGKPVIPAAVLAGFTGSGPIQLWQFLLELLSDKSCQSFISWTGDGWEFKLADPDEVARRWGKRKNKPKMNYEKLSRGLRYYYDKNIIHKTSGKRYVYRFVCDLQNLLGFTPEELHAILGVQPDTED
The method in brief:
as §1

Assay [18] addresses T12, ELF5 (Homo sapiens, UniProt Q9UKW6-2 1-255).
T12 sequence: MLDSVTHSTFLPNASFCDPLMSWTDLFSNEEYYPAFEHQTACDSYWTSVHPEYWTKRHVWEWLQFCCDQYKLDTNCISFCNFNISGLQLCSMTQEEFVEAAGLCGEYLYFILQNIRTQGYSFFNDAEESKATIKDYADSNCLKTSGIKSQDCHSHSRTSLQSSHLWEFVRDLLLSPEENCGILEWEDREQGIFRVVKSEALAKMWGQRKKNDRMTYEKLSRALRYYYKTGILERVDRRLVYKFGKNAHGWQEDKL
The method in brief:
as §1

Assay [19] deals with T13, ETV3 (Homo sapiens, UniProt P41162-2 1-143).
T13 sequence: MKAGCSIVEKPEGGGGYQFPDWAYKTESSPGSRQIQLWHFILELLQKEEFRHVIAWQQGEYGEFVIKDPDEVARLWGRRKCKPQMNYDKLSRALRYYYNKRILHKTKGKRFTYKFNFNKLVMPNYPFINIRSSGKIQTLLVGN
The method in brief: as §1

The target in assay [20] is ETV6 (Homo sapiens, UniProt P41212 1-452). The method in brief:
as §1

ETV5, sequence (P41161 whole entry): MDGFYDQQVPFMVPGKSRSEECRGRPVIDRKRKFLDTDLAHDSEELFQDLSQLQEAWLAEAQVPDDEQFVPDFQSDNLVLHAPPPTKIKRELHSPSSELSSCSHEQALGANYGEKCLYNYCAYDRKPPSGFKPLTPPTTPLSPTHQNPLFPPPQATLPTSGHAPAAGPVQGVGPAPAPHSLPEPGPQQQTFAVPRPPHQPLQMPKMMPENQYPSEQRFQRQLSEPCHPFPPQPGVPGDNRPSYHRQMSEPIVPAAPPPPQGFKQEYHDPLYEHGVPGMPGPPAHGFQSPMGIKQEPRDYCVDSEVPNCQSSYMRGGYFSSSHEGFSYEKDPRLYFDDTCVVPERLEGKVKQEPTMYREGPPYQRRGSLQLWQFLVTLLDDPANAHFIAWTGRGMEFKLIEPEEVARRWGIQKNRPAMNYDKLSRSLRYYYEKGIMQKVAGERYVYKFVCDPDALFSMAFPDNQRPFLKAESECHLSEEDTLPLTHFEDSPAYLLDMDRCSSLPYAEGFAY
ELF1, sequence (P32519 whole entry): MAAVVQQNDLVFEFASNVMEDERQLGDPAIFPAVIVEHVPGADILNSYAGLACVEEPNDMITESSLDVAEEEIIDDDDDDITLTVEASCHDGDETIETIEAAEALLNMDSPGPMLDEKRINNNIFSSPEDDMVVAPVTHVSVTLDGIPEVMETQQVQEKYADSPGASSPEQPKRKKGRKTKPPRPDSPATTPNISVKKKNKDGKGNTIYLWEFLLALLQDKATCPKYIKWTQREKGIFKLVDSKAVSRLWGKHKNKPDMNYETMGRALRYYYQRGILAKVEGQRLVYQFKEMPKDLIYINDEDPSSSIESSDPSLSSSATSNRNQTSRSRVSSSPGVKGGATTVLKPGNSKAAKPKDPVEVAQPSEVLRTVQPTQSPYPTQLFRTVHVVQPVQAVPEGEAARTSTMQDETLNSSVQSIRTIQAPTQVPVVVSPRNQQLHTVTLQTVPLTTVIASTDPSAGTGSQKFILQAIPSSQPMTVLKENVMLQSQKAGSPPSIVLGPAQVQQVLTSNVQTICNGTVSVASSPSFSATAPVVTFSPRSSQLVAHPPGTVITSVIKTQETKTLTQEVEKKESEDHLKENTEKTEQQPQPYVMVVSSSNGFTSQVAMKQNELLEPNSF
ETV1, sequence (P50549 whole entry): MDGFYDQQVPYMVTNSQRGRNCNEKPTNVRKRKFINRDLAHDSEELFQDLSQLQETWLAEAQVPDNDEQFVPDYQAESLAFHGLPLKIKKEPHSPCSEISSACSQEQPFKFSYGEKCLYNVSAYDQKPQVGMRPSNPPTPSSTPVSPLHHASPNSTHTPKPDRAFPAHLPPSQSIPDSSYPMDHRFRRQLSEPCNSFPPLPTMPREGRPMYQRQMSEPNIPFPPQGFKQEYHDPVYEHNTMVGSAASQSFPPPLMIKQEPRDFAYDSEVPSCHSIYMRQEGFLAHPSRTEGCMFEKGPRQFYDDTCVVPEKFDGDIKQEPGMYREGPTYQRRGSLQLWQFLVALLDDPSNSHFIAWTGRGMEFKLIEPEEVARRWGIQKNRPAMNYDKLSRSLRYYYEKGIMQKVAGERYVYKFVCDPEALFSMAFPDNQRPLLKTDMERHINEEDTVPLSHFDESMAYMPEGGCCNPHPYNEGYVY
ELF4, sequence (Q99607 whole entry): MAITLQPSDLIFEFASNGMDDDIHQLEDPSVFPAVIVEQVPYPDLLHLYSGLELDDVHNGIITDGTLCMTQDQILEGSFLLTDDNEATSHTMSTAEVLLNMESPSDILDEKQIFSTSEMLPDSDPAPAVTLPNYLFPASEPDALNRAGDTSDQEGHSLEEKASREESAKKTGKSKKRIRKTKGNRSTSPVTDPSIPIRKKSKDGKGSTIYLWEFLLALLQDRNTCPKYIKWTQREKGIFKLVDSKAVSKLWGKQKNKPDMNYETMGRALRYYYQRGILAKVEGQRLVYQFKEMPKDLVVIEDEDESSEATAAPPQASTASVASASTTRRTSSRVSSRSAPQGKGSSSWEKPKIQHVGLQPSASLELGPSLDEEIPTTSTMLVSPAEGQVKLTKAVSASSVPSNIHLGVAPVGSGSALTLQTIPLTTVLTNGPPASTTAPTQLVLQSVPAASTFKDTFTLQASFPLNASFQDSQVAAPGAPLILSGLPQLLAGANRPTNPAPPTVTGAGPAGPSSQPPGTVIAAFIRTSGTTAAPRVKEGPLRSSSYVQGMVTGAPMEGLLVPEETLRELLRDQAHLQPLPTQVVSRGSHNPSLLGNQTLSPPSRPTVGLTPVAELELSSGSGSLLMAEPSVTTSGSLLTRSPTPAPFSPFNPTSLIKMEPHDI
ETV6, sequence (P41212 whole entry): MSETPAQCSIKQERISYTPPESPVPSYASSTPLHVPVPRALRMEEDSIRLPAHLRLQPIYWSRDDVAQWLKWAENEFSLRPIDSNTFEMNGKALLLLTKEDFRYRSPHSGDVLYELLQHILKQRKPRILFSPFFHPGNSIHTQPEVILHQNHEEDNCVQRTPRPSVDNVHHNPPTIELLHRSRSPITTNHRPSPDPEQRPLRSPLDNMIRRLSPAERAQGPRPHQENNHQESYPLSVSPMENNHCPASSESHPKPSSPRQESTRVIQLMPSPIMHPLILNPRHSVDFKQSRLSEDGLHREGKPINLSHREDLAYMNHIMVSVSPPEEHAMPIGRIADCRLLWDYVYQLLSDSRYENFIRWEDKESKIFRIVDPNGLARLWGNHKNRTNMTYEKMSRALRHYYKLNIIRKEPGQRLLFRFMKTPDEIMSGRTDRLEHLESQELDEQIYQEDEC
SPIB, sequence (Q01892 whole entry): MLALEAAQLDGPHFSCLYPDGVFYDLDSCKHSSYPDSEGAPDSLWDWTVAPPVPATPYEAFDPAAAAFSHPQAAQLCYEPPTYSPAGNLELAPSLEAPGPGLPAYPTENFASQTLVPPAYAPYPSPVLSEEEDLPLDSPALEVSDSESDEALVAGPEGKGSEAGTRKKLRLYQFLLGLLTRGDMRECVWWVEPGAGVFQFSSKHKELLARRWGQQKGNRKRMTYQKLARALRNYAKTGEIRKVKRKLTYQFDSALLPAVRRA

For the sequence GTCTAC, the binding signal in assay [1] is 1.09 fold enrichment (6-mer frequency, TF over GST control); in assay [2], 1.08 fold enrichment (6-mer frequency, TF over GST control); in [3] it was 1.08 fold enrichment (6-mer frequency, TF over GST control); in assay [4], 1.05 fold enrichment (6-mer frequency, TF over GST control); in assay [5] it was 1.05 fold enrichment (6-mer frequency, TF over GST control); in assay [6], 1.16 fold enrichment (6-mer frequency, TF over GST control). In addition, the binding signal is 1.12 fold enrichment (6-mer frequency, TF over GST control) in assay [7]; 1.03 fold enrichment (6-mer frequency, TF over GST control) in [8]; 1.06 fold enrichment (6-mer frequency, TF over GST control) in [9]; 1.08 fold enrichment (6-mer frequency, TF over GST control) in [10]; 1.11 fold enrichment (6-mer frequency, TF over GST control) in assay [11]; 1.1 fold enrichment (6-mer frequency, TF over GST control) in assay [12]. Further, the binding signal in assay [13] is 1.09 fold enrichment (6-mer frequency, TF over GST control); in [14], 1.19 fold enrichment (6-mer frequency, TF over GST control); in [15], 1.07 fold enrichment (6-mer frequency, TF over GST control); in assay [16] it was 1.26 fold enrichment (6-mer frequency, TF over GST control); in assay [17], 1.13 fold enrichment (6-mer frequency, TF over GST control); in [18], 1.08 fold enrichment (6-mer frequency, TF over GST control). Moreover, the binding signal in [19] was 1.06 fold enrichment (6-mer frequency, TF over GST control); in [20] it was 1 fold enrichment (6-mer frequency, TF over GST control).
